Compound activity deposited in PubChem BioAssay by several laboratories.
Shown are actives, neighbours in structure and some others; about 3% of the full set was active somewhere.
ABHD5-PLIN5 inh: inhibitors of human ABHD5-perilipin-5 interaction | Split G. princeps luciferase complementation, luminescence, 4 h | 360,000 tested, 0.78% active | inhibition, % at 4 µM | Q00G26+Q8WTS1 | AID 602281;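 active = inhibition above the mean inhibition across every tested compound plus 3 SD, cut at about 22% in these data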;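 note: 0% = DMSO only wells and the 100% control is not disclosed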
Target sequence (Q00G26 whole entry, looked up): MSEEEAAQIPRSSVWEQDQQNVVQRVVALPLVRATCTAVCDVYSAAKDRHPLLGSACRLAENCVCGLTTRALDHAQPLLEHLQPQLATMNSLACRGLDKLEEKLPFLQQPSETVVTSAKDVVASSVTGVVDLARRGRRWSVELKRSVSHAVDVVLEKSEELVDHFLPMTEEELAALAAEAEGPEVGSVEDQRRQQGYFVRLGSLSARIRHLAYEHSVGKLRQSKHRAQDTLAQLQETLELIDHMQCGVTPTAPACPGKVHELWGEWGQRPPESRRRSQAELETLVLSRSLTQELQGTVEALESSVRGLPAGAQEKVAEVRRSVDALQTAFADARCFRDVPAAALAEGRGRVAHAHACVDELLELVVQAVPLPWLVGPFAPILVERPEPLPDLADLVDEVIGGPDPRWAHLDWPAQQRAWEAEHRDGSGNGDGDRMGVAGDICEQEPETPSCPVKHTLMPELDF
Target sequence (Q8WTS1 whole entry, looked up): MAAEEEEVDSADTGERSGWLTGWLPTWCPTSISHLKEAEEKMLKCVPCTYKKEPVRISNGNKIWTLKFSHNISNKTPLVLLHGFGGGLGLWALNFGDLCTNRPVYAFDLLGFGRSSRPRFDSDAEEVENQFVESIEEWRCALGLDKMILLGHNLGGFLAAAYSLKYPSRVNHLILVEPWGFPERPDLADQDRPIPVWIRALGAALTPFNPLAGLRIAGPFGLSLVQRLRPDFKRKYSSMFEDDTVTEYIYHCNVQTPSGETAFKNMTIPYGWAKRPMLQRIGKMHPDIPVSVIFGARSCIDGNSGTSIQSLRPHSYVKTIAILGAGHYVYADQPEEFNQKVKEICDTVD
Peg3 prom inh: inhibitors of Peg3 promoter; HeLa PEG-Prom luciferase reporter, luminescence, overnight; inhibition, % at 20 µM; 360,000 tested, 1.7% active;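 active = inhibition of at least 50% at 20 µM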
PAX8 reporter: PAX8 transcriptional activity inhibition | AID 652154 | 360,000 tested, 1.2% active | inhibition, % at 12.6 µM | RMG-I TPO-luciferase reporter, SteadyGlo, 24 h;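 active = mean replicate inhibition at least 60% with every replicate also reaching 60%; inconclusive = only one of the two criteria is met; inactive = mean below 60% and not all replicates reaching 60%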;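 note: luciferase light reporting Pax8 driven TPO promoter activity; plate controls were median of neutral control wells for no effect and mitoxantrone controls for full effect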
TRPM1 prom inh: MITF TRPM1 promoter inhibition in SK-MEL-5 cells. SK-MEL-5 TRPM1 promoter luciferase, 24 h. inhibition, % at 12.5 µM. 330,000 tested, 0.83% active. AID 488899;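 active = mean inhibition across replicates of 60% or more, whatever share of single replicates reaches that level; inconclusive = some that reach 60%, reason not given; inactive = mean inhibition across replicates below 60%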
EWS-Fli block: EWS/Fli transcriptional activity inhibition. A673 NR0B1-luciferase reporter, viability-normalised. inhibition, % at 12.6 µM. 350,000 tested, 0.67% active. AID 651661;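 active = mean inhibition of at least 50% after viability correction, with every replicate also passing that limit; inconclusive = mean reaches 50% but only one of two replicates passes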;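 note: firefly luciferase signal divided by Alamar Blue viability fluorescence both relative to DMSO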
Shn3 inh set2: inhibitors of Schnurri-3 3'UTR reporter in osteoblasts | Clone20 osteoblast Shn3 3'UTR firefly luciferase, 24 h | inhibition, % at 12.5 µM | 360,000 tested, 0.52% active | AID 588674;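 active = mean inhibition of at least 75% with every replicate also reaching 75%; inconclusive = mean inhibition at least 75% but some replicate below; inactive = mean inhibition below 75%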;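 note: 0% = median of neutral control wells and 100% = pilot-screen positive control compound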
Numbers without * were called inactive; ? = inconclusive; . = no result given; ! = not active in a repeat.

SMILES	ABHD5-PLIN5 inh	Peg3 prom inh	PAX8 reporter	TRPM1 prom inh	EWS-Fli block	Shn3 inh set2
C[C@H](CO)N1C[C@H](C)[C@H](CN(C)C(=O)Cc2ccccc2)Oc2cc(C#CC3CCCC3)ccc2S1(=O)=O	.	.	?	.	12	.
O=C(N[C@@H]1CC[C@H](CCNC(=O)C2CCCCC2)O[C@@H]1CO)c1ccncc1	.	.	-28	.	-7	.
CC(=O)n1cc(N(C(=O)CCl)c2ccccc2)c2ccccc21	4	45	109*	66*	40	.
COc1ccc(S(=O)(=O)Nc2ccc3c(c2)C(=O)N([C@H](C)CO)C[C@@H](C)[C@H](CN(C)Cc2ccc(Cl)c(Cl)c2)OCCCC[C@@H](C)O3)cc1	.	.	66*	.	20	.
C[C@@H]1CN([C@@H](C)CO)C(=O)c2cc(NS(=O)(=O)c3ccccc3)ccc2O[C@@H](C)CCCCO[C@@H]1CN(C)C(=O)Nc1cccc2ccccc12	.	.	-1	.	12	.
CNCc1ccccc1Sc1cccc2ccccc12	15	19	.	-1	.	44
C[C@@H]1CCCCO[C@@H](CN(C)S(=O)(=O)c2cn(C)cn2)[C@H](C)CN([C@@H](C)CO)C(=O)c2cc(NS(=O)(=O)c3cccs3)ccc2O1	.	.	-19	.	-2	.
C[C@@H]1CCCCO[C@@H](CN(C)Cc2ccncc2)[C@@H](C)CN([C@H](C)CO)C(=O)c2cc(NC(=O)NC3CCCCC3)ccc2O1	.	.	7	.	1	.
C[C@H]1CCCCO[C@H](CN(C)Cc2ccc(C(F)(F)F)cc2)[C@@H](C)CN([C@@H](C)CO)C(=O)c2cc(NS(=O)(=O)c3ccc(Cl)cc3)ccc2O1	.	.	93*	.	14	.
CC(C)(O)C#Cc1ccc([C@H]2[C@@H](CO)N3CCCCN(C(=O)c4cccc(F)c4)C[C@@H]23)cc1	.	.	11	.	.	.
O=C1/C(=C\c2cc([N+](=O)[O-])ccc2O)SC(=S)N1Cc1ccc(Cl)cc1	-7	97*	9	7	13	28
C[C@@H]1CN([C@H](C)CO)C(=O)c2cccc(NC(=O)Nc3ccc(F)cc3)c2O[C@H]1CN(C)Cc1ccc(Oc2ccccc2)cc1	.	.	.	.	3	.
CCC(=O)Nc1ccc2c(c1)OC[C@H](C)N(C(=O)c1ccc(F)cc1)C[C@@H](C)[C@H](OC)CN(C)C2=O	.	.	-12	.	-5	.
CC(C)n1c(/C=C/[C@H](O)C[C@H](O)CC(=O)O)c(-c2ccc(F)cc2)c2ccccc21	-9	39	.	-31	.	89*
Cc1noc(C)c1S(=O)(=O)Nc1ccc2c(c1)C(=O)N([C@@H](C)CO)C[C@H](C)[C@@H](CN(C)S(=O)(=O)c1c(C)noc1C)OCCCC[C@H](C)O2	.	.	10	.	2	.
N#Cc1cc(C(=O)c2cc(Br)ccc2O)cn(C2CCCCC2)c1=O	-4	52*	.	2	9	19
COc1ccc(NS(=O)(=O)c2cccc(C(=O)N/N=C/c3c(F)c(F)c(F)c(F)c3F)c2)cc1	-8	95*	12	6	31	2
CCCN(C)C[C@H]1OCCCC[C@H](C)Oc2ccc(NS(=O)(=O)c3ccc(F)cc3)cc2C(=O)N([C@@H](C)CO)C[C@@H]1C	.	.	69*	.	-2	.
COc1cccc(N2CCN(CC(=O)Nc3ccccc3C(=O)NCCc3ccccc3)CC2)c1	-1	-85	-57	-8	-39	-25
C[C@@H]1CN([C@H](C)CO)S(=O)(=O)c2ccc(C#Cc3cccc(F)c3)cc2O[C@H]1CN(C)C(=O)NC1CCCCC1	.	.	68*	.	13	.
O=C(Nc1ccc(F)cc1)N1CC(=O)N2[C@H](CO)[C@H](c3ccc(-c4cccc(F)c4)cc3)[C@H]2C1	.	.	26	.	6	.
CC(C)c1ccc(OCc2ccc(C(=O)O)o2)cc1	-2	51*	40	25	21	-8
COc1ccc(Cn2c(/C=C/c3ccccc3)nc3ccccc32)cc1	-3	-235	-205	-82	.	-14
CCN(CC)CCNC(=S)Nc1ccc2nc(N3CCCC3)cc(C)c2c1	5	32	24	17	7	6
COc1ccccc1Cc1c(-c2ccco2)nc2ccc(Br)cn12	42*	-54	32	.	-15	-12
SMILES	ABHD5-PLIN5 inh	Peg3 prom inh	PAX8 reporter	TRPM1 prom inh	EWS-Fli block	Shn3 inh set2
COc1ccc(CN(C)C[C@H]2Oc3ccc(NC(=O)C4CC4)cc3CC(=O)N([C@H](C)CO)C[C@H]2C)cc1	.	.	3	.	-15	.
CCCCN1C(=N)N([C@@H](CN2CCC[C@H]2CN2C(N)=NC[C@@H]2Cc2ccccc2)C(C)C)C[C@H]1Cc1ccccc1	7	-3	63*	7	7	-9
COc1ccc(NC(=O)O/N=C/c2c(C)nn(C(C)(C)C)c2C)cc1	-4	-187	-128	-70	-52	-36
Cc1nc([N+](=O)[O-])c(Sc2nc3ccccc3n2C)n1Cc1ccccc1	17	35	45	63*	.	0
CC(C)NC(=O)N(C)C[C@@H]1Oc2c(NC(=O)Nc3cccc4ccccc34)cccc2C(=O)N([C@H](C)CO)C[C@H]1C	.	.	17	.	11	.
FC(F)(F)c1cnc(NNC(=S)Nc2ccc(Cl)cc2)c(Cl)c1	-11	37	76*	50	.	18
O=c1oc(-c2ccccc2)cc(Cl)c1Cl	-2	109*	4	46	59*	72
COc1ccc(C#Cc2ccc([C@@H]3[C@H](CO)N4CCCCN(C(=O)Nc5ccc(F)cc5)C[C@@H]34)cc2)cc1	.	.	107*	.	.	.
O=C(O)c1ccc(N/N=C/c2ccc(-c3ccccc3)cc2)cc1	15	-272	-59	-85	-49	-51
CC(=O)c1cccc(NC(=O)CSc2nc3ccccc3c(=O)n2CCCN2CCOCC2)c1	-2	-15	18	1	-2	6
O=C(/C=C/c1ccc2ccccc2n1)N1CCN(S(=O)(=O)c2ccc(F)cc2)CC1	7	17	68*	52	25	17
CCS(=O)(=O)N1CC(=O)N2[C@H](CO)[C@@H](c3ccc(C#CCC(C)C)cc3)[C@H]2C1	.	.	-10	.	4	.
O=C(CCl)N1c2ccccc2OCC1c1ccccc1 (stereo not given)	2	47	-1	8	0	-1
O=C(O)c1cc(-c2ccccc2)n(-c2ccc(F)cc2)n1	-11	78*	-3	-4	1	2
C[C@@H]1CCCCO[C@H](CN(C)Cc2ccc(C(F)(F)F)cc2)[C@H](C)CN([C@@H](C)CO)C(=O)c2cc(NC(=O)C3CCCCC3)ccc2O1	.	.	20	.	47	.
C[C@@H]1CCCCO[C@H](CN(C)Cc2ccc(C(F)(F)F)cc2)[C@@H](C)CN([C@H](C)CO)C(=O)c2cc(NC(=O)Nc3ccccc3)ccc2O1	.	.	20	.	8	.
